# Assay results from PubChem BioAssay (EPA / NIEHS).
# Inconclusive results are not listed. Active and inactive are the calls of the source. The calls were made as follows, unless noted: active = hit-call score of the fitted dose curve at least 0.9, where 1 is the maximum; inconclusive = response in the unintended direction; inactive = score below 0.9.
# Tests used:
# [1] = molecular target: Nucleoli Translocation, AR (gene 367) (UniProt P10275); test: UPITT_HCI_U2OS_AR_TIF2_Nucleoli_Antagonist: University of Pittsburgh U2OS Androgen Receptor-Transcriptional Intermediary Factor 2 (AR-TIF2) Antagonism High Content Imaging Assay for Nucleoli Translocation (AID 2283997)
# Chain of Nucleoli Translocation, AR (gene 367) (P10275 whole entry, looked up, the tested form may be a part): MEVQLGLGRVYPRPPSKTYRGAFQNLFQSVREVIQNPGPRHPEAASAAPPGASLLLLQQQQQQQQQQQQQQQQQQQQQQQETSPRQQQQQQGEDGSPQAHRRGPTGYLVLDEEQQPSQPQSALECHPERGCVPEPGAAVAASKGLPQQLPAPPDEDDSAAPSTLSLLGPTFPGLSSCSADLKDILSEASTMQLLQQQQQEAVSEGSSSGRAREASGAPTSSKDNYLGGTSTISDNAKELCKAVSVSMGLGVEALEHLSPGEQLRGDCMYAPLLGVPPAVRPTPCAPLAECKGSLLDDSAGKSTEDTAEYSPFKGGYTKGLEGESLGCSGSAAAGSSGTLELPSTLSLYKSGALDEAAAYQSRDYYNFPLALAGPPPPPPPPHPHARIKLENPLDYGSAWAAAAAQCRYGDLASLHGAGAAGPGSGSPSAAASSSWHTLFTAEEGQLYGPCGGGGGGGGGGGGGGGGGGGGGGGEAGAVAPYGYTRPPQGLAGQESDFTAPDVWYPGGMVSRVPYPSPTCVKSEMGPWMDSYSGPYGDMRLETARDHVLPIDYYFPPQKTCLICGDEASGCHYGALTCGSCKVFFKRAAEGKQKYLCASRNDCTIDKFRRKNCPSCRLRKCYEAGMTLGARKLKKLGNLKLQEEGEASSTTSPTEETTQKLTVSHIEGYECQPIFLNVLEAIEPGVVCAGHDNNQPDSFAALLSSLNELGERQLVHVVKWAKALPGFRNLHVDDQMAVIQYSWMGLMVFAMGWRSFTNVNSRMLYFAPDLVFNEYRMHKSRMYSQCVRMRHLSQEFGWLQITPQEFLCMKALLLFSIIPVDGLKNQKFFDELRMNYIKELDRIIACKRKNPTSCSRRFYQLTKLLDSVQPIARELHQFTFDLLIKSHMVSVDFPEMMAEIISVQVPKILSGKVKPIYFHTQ
# Method in brief: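 Antagonism is read as loss of nucleolar AR-RFP signal relative to DHT, imaged in U2OS cells also carrying GFP-TIF2. Compounds screened at 20 uM final, 0.2% DMSO; primary actives retested in triplicate.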
# [2] = molecular target: Nucleoli Translocation, AR (gene 367) (UniProt P10275); test: UPITT_HCI_U2OS_AR_TIF2_Nucleoli_Agonist: University of Pittsburgh U2OS Androgen Receptor-Transcriptional Intermediary Factor 2 (AR-TIF2) Agonism High Content Imaging Assay for Nucleoli Translocation (AID 2283998)
# Method in brief: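 High-content images quantify nucleolar accumulation of RFP-fused AR in cells also expressing GFP-TIF2; the endpoint is fitted as signal gain versus DMSO controls across final concentrations of 0.195 to 50 uM.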
# [3] = molecular target: THRB (gene 7068) (UniProt P10828); test: TOX21_TRB_COA_Antagonist_Followup_ratio: Tox21 Thyroid Hormone Receptor beta Antagonism through Coactivator Recruitment Follow-Up Assay, Ratio (AID 2283967)
# Chain of THRB (gene 7068) (P10828 whole entry, looked up, the tested form may be a part): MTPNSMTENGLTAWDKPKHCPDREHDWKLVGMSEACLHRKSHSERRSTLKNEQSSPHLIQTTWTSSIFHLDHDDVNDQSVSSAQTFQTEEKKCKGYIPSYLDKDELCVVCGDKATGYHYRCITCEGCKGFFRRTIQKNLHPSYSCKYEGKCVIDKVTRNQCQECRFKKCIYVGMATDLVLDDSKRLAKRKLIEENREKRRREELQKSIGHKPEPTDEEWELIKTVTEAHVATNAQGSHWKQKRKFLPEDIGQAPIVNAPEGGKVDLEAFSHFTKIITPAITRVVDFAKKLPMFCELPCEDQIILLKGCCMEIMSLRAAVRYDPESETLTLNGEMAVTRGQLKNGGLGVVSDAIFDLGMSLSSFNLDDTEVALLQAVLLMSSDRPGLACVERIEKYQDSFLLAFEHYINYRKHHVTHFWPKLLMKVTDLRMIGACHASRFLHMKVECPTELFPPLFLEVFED
# Method in brief: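 Coactivator recruitment to the GST-tagged TRb ligand-binding domain (5.0 nM) was read as the 520/495 nm TR-FRET ratio, using 200 nM fluorescein SRC-2 peptide and 2 nM terbium anti-GST. Scaled between DMSO and T3 wells; loss of signal fitted.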
# [4] = molecular target: Retinoic acid receptor RXR-alpha (Homo sapiens) (UniProt P19793); test: TOX21_TR_RXR_BLA_Antagonist_Followup_ratio: Tox21 Thyroid Hormone Receptor beta Retinoid X Receptor alpha (RXRa) Antagonism Beta-lactamase (BLA) Follow-Up Assay, Ratio (AID 2283972)
# Chain of Retinoic acid receptor RXR-alpha (Homo sapiens) (P19793 whole entry, looked up): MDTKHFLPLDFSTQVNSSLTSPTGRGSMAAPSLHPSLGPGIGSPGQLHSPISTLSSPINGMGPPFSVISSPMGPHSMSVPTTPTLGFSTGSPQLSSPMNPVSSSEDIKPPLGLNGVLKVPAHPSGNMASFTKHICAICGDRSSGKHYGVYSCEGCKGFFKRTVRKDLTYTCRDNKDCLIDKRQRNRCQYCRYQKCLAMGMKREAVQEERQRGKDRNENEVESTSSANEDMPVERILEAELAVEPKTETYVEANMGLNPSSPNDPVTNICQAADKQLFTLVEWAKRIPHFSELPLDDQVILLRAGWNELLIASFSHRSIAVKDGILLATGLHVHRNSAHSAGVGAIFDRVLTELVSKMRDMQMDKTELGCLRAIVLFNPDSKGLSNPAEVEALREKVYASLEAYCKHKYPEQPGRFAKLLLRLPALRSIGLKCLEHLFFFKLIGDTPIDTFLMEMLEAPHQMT
# Method in brief: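 Compounds were tested in triplicate at 11 concentrations on RXRa-bla HEK293T cells for 16 h. Substrate cleavage ratio, normalized to DMSO, gave the endpoint.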
# [5] = TOX21_TR_RXR_BLA_Antagonist_Followup_viability: Viability Assessment in the Tox21 Thyroid Hormone Receptor beta Retinoid X Receptor alpha (RXRa) Antagonism Beta-lactamase (BLA) Follow-Up Assay (AID 2283979)
# Method in brief: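 Follow-up compounds (11 concentrations, triplicate) were incubated 16 h at 37C/5% CO2 with HEK293T RXRa-bla cells seeded at 2,500/well in charcoal-stripped-serum medium. ATP content by CellTiter-Glo luminescence gave viability; curves fitted in both directions against DMSO.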
# [6] = molecular target: THRB (gene 7068) (UniProt P10828); test: TOX21_TRB_COA_Agonist_Followup_ratio: Tox21 Thyroid Hormone Receptor beta Agonism through Coactivator Recruitment Follow-Up Assay, Ratio (AID 2283963; active = hit-call score of the fitted dose curve at least 0.9, where 1 is the maximum; inactive = score below 0.9)
# Method in brief: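 First, the GST-fused TRβ ligand-binding domain (5.0 nM) was incubated with test compound in 0.10% BSA. Next, fluorescein-tagged SRC-2 peptide (200 nM) and terbium anti-GST antibody (2 nM) were added. Finally, TR-FRET emission ratios were normalized against DMSO and T3 controls.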
# [7] = molecular target: Retinoic acid receptor RXR-alpha (Homo sapiens) (UniProt P19793); test: TOX21_TR_RXR_BLA_Agonist_Followup_ratio: Tox21 Thyroid Hormone Receptor beta Retinoid X Receptor alpha (RXRa) Agonism Beta-lactamase (BLA) Follow-Up Assay, Ratio (AID 2283968)
# Method in brief: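 Agonist mode: compounds given to RXRa-bla HEK293T cells at 11 concentrations, triplicate, 16 h at 37C/5% CO2. Readout is the 460:530 nm blue/green ratio after 2 h substrate loading at room temperature; DMSO baseline, 9-cis retinoic acid control.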
# [8] = TOX21_TR_RXR_BLA_Agonist_Followup_viability: Viability Assessment in the Tox21 Thyroid Hormone Receptor beta Retinoid X Receptor alpha (RXRa) Agonism Beta-lactamase (BLA) Follow-Up Assay (AID 2283970)
# Method in brief: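 CellTiter-Glo ATP luciferase read-out of cell viability, multiplexed with the beta-lactamase reporter run. RXRa-bla HEK293T cells in charcoal-stripped serum medium were exposed 16 h at 37C; data fitted both directions relative to DMSO.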
compound,measurement,setting,value
CCN(CC)C(=S)SSC(=S)N(CC)CC,AC50,[1],19.8 µM (active)
same,AC50,[2],50 µM (active)
COc1cc2c(c(OC)c1OC)-c1ccc(OC)c(=O)cc1[C@@H](NC(C)=O)CC2,outcome,[3],inactive
same,outcome,[4],inactive
same,outcome,[1],inactive
same,outcome,[2],inactive
CCCCC(CC)C(=O)OCCOCCOCCOC(=O)C(CC)CCCC (stereo not drawn),outcome,[1],inactive
same,outcome,[2],inactive
Cc1nccn1-c1ccc(Sc2cccc(C3(C(N)=O)CCOCC3)c2)cc1,outcome,[3],inactive
same,outcome,[4],inactive
same,outcome,[5],inactive
Cn1c(=O)c2[nH]cnc2n(C)c1=O,outcome,[6],inactive
same,outcome,[7],inactive
same,outcome,[8],inactive
CCCCCCOC(=O)CC(CC(=O)OCCCCCC)(OC(=O)CCC)C(=O)OCCCCCC,outcome,[1],inactive
same,outcome,[2],inactive
C=CCc1cc(S(=O)(=O)c2ccc(O)c(CC=C)c2)ccc1O,AC50,[2],84 µM (active)
Nc1ccn([C@@H]2O[C@H](CO)[C@@H](O)[C@@H]2O)c(=O)n1,outcome,[3],inactive
COc1cc(C(C)C)c2c(c1)S(=O)(=O)N(COc1cc(=O)n3cccc(OCCN4CCCCC4)c3n1)C2=O,AC50,[1],5.14 µM (active)
same,outcome,[2],inactive
O=c1[nH]cnc2c1ncn2[C@H]1CC[C@@H](CO)O1,outcome,[6],inactive
same,outcome,[7],inactive
same,outcome,[8],inactive
